Source: PubChem BioAssay (NCI)
Compounds without any hit were thinned out: in the full panel of roughly 83,000, 20% have a hit.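 Note: values are percent growth. 100 is the growth of untreated cells, values between 100 and 0 indicate rising inhibition; between -100 and 0 indicates cell death.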 Calls of active or inactive are those of the source. The calls were made as follows: active = growth percent below 10; inactive = the rest.

What was measured:
Assay in all cases: NCI-60 one-dose screen, 48 h (100 = growth as untreated, 0 = no growth, -100 = all killed)
Settings in all cases: 10 µM unless noted
HT29 colon = test system: HT29 colon
SNB-75 CNS = test system: SNB-75 CNS
SNB-19 CNS = test system: SNB-19 CNS
SK-MEL-5 melanoma = test system: SK-MEL-5 melanoma
UACC-62 melanoma = test system: UACC-62 melanoma
LOX IMVI melanoma = test system: LOX IMVI melanoma
SK-MEL-28 melanoma = test system: SK-MEL-28 melanoma
U251 CNS = test system: U251 CNS
PC-3 prostate = test system: PC-3 prostate
SK-MEL-2 melanoma = test system: SK-MEL-2 melanoma

Measured: growth

Cc1[nH]n(C(N)=S)c(=O)c1N=Nc1ccc(F)c(Cl)c1
inactive: HT29 colon 147% | SNB-75 CNS 119% | SNB-19 CNS 164% | SK-MEL-5 melanoma 95% | UACC-62 melanoma 84.6% | LOX IMVI melanoma 110% | SK-MEL-28 melanoma 116%

CN(CC(=O)N(Cc1ccc(C2CCCCC2)cc1)c1ccc(C(=O)O)cc1)S(=O)(=O)c1c(F)c(F)c(F)c(F)c1F
active: HT29 colon -22.3% | U251 CNS -25.4% | UACC-62 melanoma -7.33% | LOX IMVI melanoma -64.1% | SK-MEL-28 melanoma -51.8% | SK-MEL-2 melanoma -31.7%
inactive: SNB-75 CNS 68.6% | PC-3 prostate 10.4% | SK-MEL-5 melanoma 86.6%

Cc1cc(C(C)(C)c2cc(C)c(O)c(CN(C)C)c2)cc(CN(C)C)c1O
inactive: HT29 colon 76.3% | SNB-75 CNS 90.1% | U251 CNS 67.8% | PC-3 prostate 80% | SK-MEL-5 melanoma 85.8% | UACC-62 melanoma 75.5% | LOX IMVI melanoma 81.8% | SK-MEL-28 melanoma 79.2%

CC(=O)NCCSC(=O)C(=O)SCCNC(C)=O
inactive: HT29 colon 120% | SNB-75 CNS 93% | SNB-19 CNS 104% | SK-MEL-5 melanoma 104% | UACC-62 melanoma 99.4% | LOX IMVI melanoma 104% | SK-MEL-28 melanoma 118% | SK-MEL-2 melanoma 19%

COc1ccc2c(c1)C(=O)c1c-2c(OCCCN(C)C)nc2cc(Br)ccc12
inactive: SNB-75 CNS 79.2% | PC-3 prostate 63.8% | SK-MEL-5 melanoma 87.4% | UACC-62 melanoma 86.4% | LOX IMVI melanoma 20.7%
active: HT29 colon -19.7% | U251 CNS -75.7% | SK-MEL-28 melanoma -48.6%

CSc1nnc(C2=CC(=O)c3ccccc3C2=O)n1-c1ccccc1
inactive: HT29 colon 110% | SNB-75 CNS 74.8% | SNB-19 CNS 91.5% | PC-3 prostate 86.7% | UACC-62 melanoma 84.1% | SK-MEL-28 melanoma 105%

NC(=O)NN=C(C1CC1)C1CC1
inactive: HT29 colon 103% | SNB-75 CNS 92.6% | SNB-19 CNS 106% | SK-MEL-5 melanoma 111% | UACC-62 melanoma 110% | LOX IMVI melanoma 95.9% | SK-MEL-28 melanoma 116% | SK-MEL-2 melanoma 110%

O=C(/C(=N/O)S(=O)(=O)c1ccccc1)c1cccs1
inactive: HT29 colon 107% | SNB-75 CNS 92.6% | SNB-19 CNS 100% | PC-3 prostate 97.7% | UACC-62 melanoma 104% | SK-MEL-28 melanoma 111%

C[C@]12CC[C@@H]3c4ccc(O)c([N+](=O)[O-])c4CC[C@H]3[C@@H]1CC[C@@H]2NS(=O)(=O)c1ccc(C(F)(F)F)cc1
inactive: HT29 colon 48% | SNB-75 CNS 40.5% | SNB-19 CNS 48.7% | SK-MEL-5 melanoma 20.4% | UACC-62 melanoma 36.1% | SK-MEL-28 melanoma 43.5%

COc1ccc(Cn2c(NCCCN(C)C)nc(=O)n(Cc3ccc(F)cc3)c2=O)cc1
inactive: HT29 colon 95.9% | SNB-75 CNS 81.4% | SNB-19 CNS 104% | PC-3 prostate 80.3% | UACC-62 melanoma 97% | SK-MEL-28 melanoma 100%

Clc1ccc(-n2cnc3c(Cl)ncnc32)cc1Cl
inactive: HT29 colon 74.8% | SNB-75 CNS 99.5% | SNB-19 CNS 91.5% | SK-MEL-5 melanoma 103% | UACC-62 melanoma 85.4% | LOX IMVI melanoma 36.6% | SK-MEL-28 melanoma 64.1% | SK-MEL-2 melanoma 89.7%

CC(CCC(=O)O)(NC(=O)c1ccc([N+](=O)[O-])cc1)C(=O)O (stereo unspecified)
inactive: HT29 colon 109% | SNB-75 CNS 91.6% | U251 CNS 104% | PC-3 prostate 98.4% | SK-MEL-5 melanoma 101% | UACC-62 melanoma 109% | LOX IMVI melanoma 97.1% | SK-MEL-28 melanoma 107% | SK-MEL-2 melanoma 108%

O=C1C(=O)c2ccc(Br)cc2-c2cc(Br)ccc21
active: U251 CNS -31.8% | LOX IMVI melanoma -24.6%
inactive: HT29 colon 105% | SNB-75 CNS 84.2% | PC-3 prostate 83.7% | SK-MEL-5 melanoma 63.3% | UACC-62 melanoma 92.4% | SK-MEL-28 melanoma 76.7% | SK-MEL-2 melanoma 87.7%

N#Cc1c(N)[nH]c(S)c1C#N
inactive: HT29 colon 99.9% | SNB-75 CNS 97.2% | U251 CNS 101% | PC-3 prostate 87.9% | SK-MEL-5 melanoma 96.9% | UACC-62 melanoma 94.9% | LOX IMVI melanoma 102% | SK-MEL-28 melanoma 113%

C/C(=C\CCc1ccsc1)CC/C=C(\C)CCCN1CCC(CO)CC1
inactive: SNB-75 CNS 41.1% | SNB-19 CNS 52.6% | PC-3 prostate 41.2%
active: HT29 colon -42.6% | UACC-62 melanoma -83.4% | SK-MEL-28 melanoma 9.39%

CCc1ccc(CCN2C(=O)c3ccccc3C2=O)nc1
inactive: HT29 colon 109% | SNB-75 CNS 99% | SNB-19 CNS 91.7% | SK-MEL-5 melanoma 107% | UACC-62 melanoma 98.6% | LOX IMVI melanoma 101% | SK-MEL-28 melanoma 118%

COc1ccc(Nc2nccc(N3CCN(c4c5ccc(Cl)cc5nc5ccc(OC)cc45)CC3)n2)cc1
inactive: HT29 colon 44.6% | SNB-75 CNS 67.5% | SNB-19 CNS 92.2% | PC-3 prostate 57.9% | UACC-62 melanoma 76.4% | SK-MEL-28 melanoma 105%

O=C(Cc1ccccn1)C(F)(F)C(F)(F)C(F)(F)F
inactive: HT29 colon 111% | SNB-75 CNS 93.6% | SNB-19 CNS 99.8% | UACC-62 melanoma 102% | LOX IMVI melanoma 95.5% | SK-MEL-28 melanoma 105%

O=C(Nc1ccc(Cl)cc1)Nc1ccc(Oc2nncc3ccccc23)cc1
active: HT29 colon 0.517% | SNB-75 CNS -3.13% | U251 CNS -31.1% | PC-3 prostate -29% | SK-MEL-5 melanoma -43.3% | UACC-62 melanoma -14.3% | LOX IMVI melanoma -77.3% | SK-MEL-28 melanoma -31.6%
inactive: SK-MEL-2 melanoma 12.4%

COc1cc(Oc2cc(-c3cccnc3)ccc2NC(=O)Nc2ccc(F)cc2F)cc(OC)c1OC
inactive: HT29 colon 105% | SNB-75 CNS 83.8% | U251 CNS 92.2% | PC-3 prostate 84.3% | SK-MEL-5 melanoma 92.6% | UACC-62 melanoma 88.9% | LOX IMVI melanoma 107% | SK-MEL-28 melanoma 119% | SK-MEL-2 melanoma 112%

CN1CCN(Cc2ccc(NC(=O)c3[nH]ncc3Nc3ccnc4ccnn34)cc2)CC1
inactive: HT29 colon 67% | SNB-75 CNS 63.2% | U251 CNS 62% | PC-3 prostate 55.9% | SK-MEL-5 melanoma 71.6% | UACC-62 melanoma 67.7% | LOX IMVI melanoma 24.1% | SK-MEL-28 melanoma 65.6% | SK-MEL-2 melanoma 60.6%

O=C1C(Cl)=C(N=Nc2c(Cl)c(O)c3ccccc3c2O)C(=O)c2ccccc21
active: UACC-62 melanoma 5.34%
inactive: HT29 colon 76.3% | SNB-75 CNS 85.8% | SNB-19 CNS 66.3% | SK-MEL-5 melanoma 53.1% | LOX IMVI melanoma 43% | SK-MEL-28 melanoma 67.3% | SK-MEL-2 melanoma 98.5%

CC(C)c1ccc(C(=O)Nc2sc3c(CN(C)C)c(O)ccc3c2C(N)=O)cc1
inactive: SNB-75 CNS 48.5% | SNB-19 CNS 84.4% | SK-MEL-5 melanoma 88.3% | UACC-62 melanoma 104% | SK-MEL-28 melanoma 84.2% | SK-MEL-2 melanoma 96.4%
active: HT29 colon 2.74% | LOX IMVI melanoma -88.3%

O=C(c1nn(-c2ccc(Cl)cc2)cc1O)n1nc(C(F)(F)F)cc1-c1ccccc1
inactive: HT29 colon 37.8% | SNB-75 CNS 55.4% | SNB-19 CNS 51.2% | SK-MEL-5 melanoma 59% | UACC-62 melanoma 44.2% | LOX IMVI melanoma 32.8% | SK-MEL-28 melanoma 53% | SK-MEL-2 melanoma 67.9%

C=C1CC[C@@H]2[C@](C)(COC(C)=O)[C@H](OC(C)=O)CC[C@@]2(C)[C@@H]1CC(Nc1ccc(S(=O)(=O)Nc2cc(C)on2)cc1)C1=CCOC1=O (stereo partly specified)
inactive: SNB-75 CNS 59.4% | U251 CNS 30% | PC-3 prostate 70.8% | SK-MEL-5 melanoma 44.1% | UACC-62 melanoma 19.8% | SK-MEL-28 melanoma 38.1% | SK-MEL-2 melanoma 63%
active: HT29 colon -11% | LOX IMVI melanoma -72.7%

CCCC[N+](CCCC)=c1ccc2nc3c(C)cc(N(CC)CC)cc3sc-2c1
active: HT29 colon -68.6% | SNB-75 CNS -0.166% | U251 CNS -11.3% | PC-3 prostate -13.9% | SK-MEL-5 melanoma -96.9% | UACC-62 melanoma -35.7% | LOX IMVI melanoma -70.4% | SK-MEL-28 melanoma -2.53% | SK-MEL-2 melanoma -51%

Cc1cc2c(cc1C)Nc1sc(NC(=O)CN3CCN(C)CC3)nc1C(=O)N2
inactive: HT29 colon 99.8% | SNB-75 CNS 104% | SNB-19 CNS 96.6% | PC-3 prostate 101% | UACC-62 melanoma 105% | SK-MEL-28 melanoma 108%
